This note sets out measurements from PubChem BioAssay AID651725 (National Center for Advancing Translational Sciences (NCATS), 2012).

Hit rate of the full screen: of about 360,000 compounds, about 2,000 (0.56%) were called active. Not shown: some 2% with an inconclusive outcome. Rule as the data show it: active = activity change below about -65%; inconclusive = mostly about -30% to -63%; inactive = weaker than that. Shown is part of a subset that was picked to be rich in actives.
% is scaled to controls: 0 for no effect and ±100 for the full control effect.

The target in the test is Homeobox protein SIX1 (Homo sapiens) + Protein phosphatase EYA2 (Homo sapiens) (UniProt Q15475+O00167). In words: qHTS Assay for Inhibitors of the Six1/Eya2 Interaction. The conditions noted are these: AlphaScreen GST-Six1/His-Eya2 binding, biochemical; stronger effect = lower value. The source says: Its expression is low or undetectable in normal adult breast tissue but the gene is over-expressed in 50% of primary breast tumors and 90% of metastatic lesions. […] Similar to Six1, Eya2 is also not expressed in most normal adult tissues, but is reexpressed in cancers. The Six1-Eya interaction is essential for proliferation during embryonic development, and both Six1 and Eya2 have been independently implicated in the same types of cancer. Because Six1 and Eya2 are embryonic genes with little expression in adult tissues, inhibitors of their expression/activity are likely to have limited side effects. Our goal is to identify inhibitors of the Six1/Eya interaction for potential cancer therapy. To this end, we have developed a homogenous AlphaScreen assay targeting the Six1/Eya interaction. We performed a large scale HTS of the Molecular Libraries Small Molecule Repository (MLSMR) to identify inhibitors of the Six1/Eya interaction as potential anti-cancer therapeutics. Compounds identified can also be used as chemical probes to better understand the biological functions of Six1 and Eya. NIH Chemical Genomics Center [NCGC] NIH Molecular Libraries Probe Centers Network [MLPCN] MLPCN Grant: DA033147 Assay Submitter (PI): Rui Zhao, University of Colorado Denver
Chain of Homeobox protein SIX1 (Homo sapiens) + Protein phosphatase EYA2 (Homo sapiens) (O00167 whole entry, looked up): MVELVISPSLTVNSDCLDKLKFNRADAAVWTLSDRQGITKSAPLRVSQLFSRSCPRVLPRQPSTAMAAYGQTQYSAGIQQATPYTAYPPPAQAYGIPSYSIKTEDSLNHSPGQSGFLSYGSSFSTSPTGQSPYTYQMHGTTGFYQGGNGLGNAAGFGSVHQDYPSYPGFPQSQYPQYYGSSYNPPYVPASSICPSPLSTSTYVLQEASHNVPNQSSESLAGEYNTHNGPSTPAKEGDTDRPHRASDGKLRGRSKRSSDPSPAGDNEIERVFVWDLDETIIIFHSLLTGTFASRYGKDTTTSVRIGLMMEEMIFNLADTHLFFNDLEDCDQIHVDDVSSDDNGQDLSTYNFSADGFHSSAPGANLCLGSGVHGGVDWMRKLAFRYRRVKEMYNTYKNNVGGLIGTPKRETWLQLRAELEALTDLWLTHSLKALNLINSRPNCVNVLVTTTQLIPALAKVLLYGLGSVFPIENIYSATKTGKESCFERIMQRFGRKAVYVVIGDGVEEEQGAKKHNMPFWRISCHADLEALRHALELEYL
Chain of Homeobox protein SIX1 (Homo sapiens) + Protein phosphatase EYA2 (Homo sapiens) (Q15475 whole entry, looked up): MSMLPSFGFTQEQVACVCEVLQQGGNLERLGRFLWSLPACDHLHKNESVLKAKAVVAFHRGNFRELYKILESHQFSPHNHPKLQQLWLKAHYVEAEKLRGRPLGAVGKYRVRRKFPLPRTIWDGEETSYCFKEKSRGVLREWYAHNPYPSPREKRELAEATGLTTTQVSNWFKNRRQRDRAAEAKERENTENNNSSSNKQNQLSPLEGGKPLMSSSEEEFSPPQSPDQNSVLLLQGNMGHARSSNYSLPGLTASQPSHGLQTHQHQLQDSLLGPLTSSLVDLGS
The first step of the 5 uL AlphaScreen assay is to dispense assay buffer (50 mM Tris, pH 8.0, 300 mM NaCl, 0.05% BSA, 0.02% Tween 20, 1 mM TCEP) into a Greiner 1536 white solid bottom microtiter plate (789175-F). Five microliters is added to Column 1, 4 uL is added to Column 2 and 3 uL is added to Columns 3 through 48. A 5X protein solution (250 nM GST-Six1 protein + 500 nM His-tagged Eya2 protein) is mixed and 1 uL is dispensed to Columns 3-48. Using a 1536 pintool, 23 nL of compound is transferred to the assay plate. A solution of 5X AlphaScreen beads is mixed (50 ug/mL Glutathione linked donor beads + Nickel chelated acceptor beads) and 1 uL is dispensed to Columns 2-48. The assay plate is incubated for one hour, with a lid, at 37 deg C in the dark. The plate is read using a Perkin Elmer Envision using an AlphaScreen protocol.
On the technique in general: Quantitative high-throughput screening tests each substance at several concentrations.
For `Cc1cc(OCc2ccc(C(=O)Nc3ccc(C(=O)O)cc3)o2)ccc1Cl`, the activity change was -9.21% (inactive).

`COc1cc(C(=O)Nc2ncccc2C)ccc1OCC(=O)N1CCOCC1`: the activity change was 7.15% (inactive).

As for `CCOC(CNC(=O)C1CCN(S(=O)(=O)c2ccc3nc4c(c(C(=O)O)c3c2)CC(C)CC4)CC1)OCC` (stereo not given), the activity change was -16.3% (inactive).

For `CO[C@@H]1CN(C)C(=O)c2cc(NC(=O)Nc3cc(F)ccc3F)ccc2OC[C@H](C)N(C(=O)c2ccccn2)C[C@@H]1C`, the activity change is -5.82% (inactive).

With `Cc1ccc(C(=O)N2CCN(C3CCCCC3)CC2)s1`, the activity change was -13.4% (inactive).

Consider `O=C(COc1cc(Cl)c(Cl)cc1Cl)NCCc1ccccn1`, for which the activity change was -7.95% (inactive).

On to `NC(=S)NN=Cc1ccc(OC(=O)COc2cc(Cl)c(Cl)cc2Cl)cn1`, for which the activity change was -93.5% (active).

As for `Cc1nccn1-c1ccc(NC(=O)[C@H]2O[C@@H](n3ccc(=O)[nH]c3=O)[C@H](O)[C@@H]2O)cc1`, the activity change was 1.11% (inactive).

Turning to `COc1ccc(CC(=O)N/N=C(\C)c2ccccn2)cc1`, the activity change is -85.5% (active).

With `O=C(COc1ccccc1)Nc1nonc1NC(=O)COc1ccccc1`, the activity change is -6.13% (inactive).

As to `O=C1OCCOC2CCCc3oc(-c4ccccc4)c1c32` (stereo not given), the activity change is -10.5% (inactive).

On to `COC(=O)[C@]12CCCCC=C1N(Cc1ccco1)C(=O)[C@H](CC(=O)NCC1CCCCC1)C2`, for which the activity change was 4.18% (inactive).

As for `CN(Cc1cn(Cc2ccc(C(F)(F)F)cc2)nn1)C1CN(Cc2cn(Cc3ccc(C(F)(F)F)cc3)nn2)S(=O)(=O)C1` (stereo not given), the activity change was 3.81% (inactive).

`Nc1nnnn1/N=C/c1cc([N+](=O)[O-])ccc1O`: the activity change is -65.9% (active).

For the compound `Brc1ccccc1/C=N/Nc1nc2ccccc2o1`, the activity change was -4.05% (inactive).

In the case of `CCOc1cc(/C=N/NC(=O)c2cccc(S(=O)(=O)N3CCOCC3)c2)ccc1OCC(=O)N(C)C`, the activity change is -8.33% (inactive).

As to `O=C(NCc1ccccc1)C(c1ccc(F)cc1)N1CCN(C(=O)C2CCCO2)CC1` (stereo not given), the activity change was 20.6% (inactive).

Turning to `CCC(C)C(CO)NC(=O)/C=C/[C@H]1O[C@@H](n2cnc3c(NC(=O)c4ccccc4)ncnc32)[C@H](O)[C@@H]1O` (stereo not given in full), the activity change is -67.4% (active).

With `CCCCc1c(-c2ccc(Br)cc2)ncn1CCc1ccccc1OC`, the activity change was -13.5% (inactive).

Turning to `O=S(=O)(c1ccc(F)cc1)N1CC=C(c2ccccc2)CC1`, the activity change was 11.2% (inactive).

As to `COc1ccc(/C=N/NC(=O)C2CC2)c(OC)c1OC`, the activity change was 3.31% (inactive).

Regarding `CCN(CC(=O)Nc1ccc(NC(C)=O)cc1)C(=O)C1CC(=O)N(c2ccc3c(c2)OCCO3)C1` (stereo not given), the activity change is -0.253% (inactive).

Consider `Cc1nc(N=C(N)N)nc2c(C)cccc12`, for which the activity change was -72.7% (active).

Consider `CC(C)(C)C(=O)NCCCNc1ccc([N+](=O)[O-])cc1`, for which the activity change is -1.69% (inactive).

For the compound `Cn1c(SCC(=O)Nc2ccc(Cl)cc2)nc(O)cc1=O`, the activity change is 7.12% (inactive).

For `COc1ccc(C(C(=O)Nc2c(C)cccc2C)N2CCN(c3ccc(C)cc3)CC2)cc1` (stereo not given), the activity change was -4.54% (inactive).

Turning to `Cc1c(NC(=O)CSc2nnc(-c3cccnc3)n2N)c(=O)n(-c2ccccc2)n1C`, the activity change is 10.2% (inactive).

`CCCCOCCCNC(=O)C[C@@H]1C[C@@]2(C(=O)OCC)CCCC=C2N(CCC2=CCCCC2)C1=O`: the activity change was -13.6% (inactive).

Consider `S=c1nc2ccccc2c2nc(-c3cccnc3)[nH]n12`, for which the activity change is -8.27% (inactive).

As to `COC(=O)[C@]12CCCCC=C1N(CCC1=CCCCC1)C(=O)[C@H](CC(=O)NCC1CCCCC1)C2`, the activity change is -2.3% (inactive).

Regarding `CCOC(=O)[C@]12CCCC=C1N(CCC1=CCCCC1)C(=O)[C@H](CC(=O)N1CCN(C(=O)c3ccco3)CC1)C2`, the activity change was -5.37% (inactive).

Consider `COC(=O)[C@@]12C[C@@H](CC(=O)NCCCCc3ccccc3)C(=O)N(Cc3ccccc3)C1=CCC(C)(C)C2`, for which the activity change is -3.62% (inactive).

`CCOc1ccc(N2C(=O)CSC2=NC#N)cc1`: the activity change is 2.91% (inactive).

With `Cc1ccc(NC(=O)CSc2nnc(CNC(=O)c3ccccc3F)o2)cc1Cl`, the activity change was 8.8% (inactive).

In the case of `CN(C)N=Nc1ccc2nc[nH]c2c1`, the activity change is -72.7% (active).

As to `Cc1c(NC(=O)CSc2nnnn2-c2ccc(C(=O)O)cc2)c(=O)n(-c2ccccc2)n1C`, the activity change was 5.09% (inactive).

Regarding `COc1cccc(/C=N\NC(=O)C2=NNC(=O)C2C)c1O` (stereo not given), the activity change was -90.9% (active).

As for `Cc1nc2c(OCc3ccc(Cl)cc3Cl)cccn2c1N(C)CC1CC1`, the activity change is -5.16% (inactive).

In the case of `O=S1(=O)CCN(Cc2ccccc2)CC1`, the activity change was -0.459% (inactive).

For `CN(C)C=NC(=O)c1cccn1-c1ncc(C(F)(F)F)cc1Cl`, the activity change is 7.6% (inactive).

Turning to `Oc1ccc(/C=N/Nc2nc(-c3ccccc3F)nc3ccccc23)c(O)c1`, the activity change is -71.7% (active).

On to `COC(=O)[C@]12CCCCC=C1N(Cc1ccc(Cl)cc1Cl)C(=O)[C@H](CC(=O)NCc1cccc3ccccc13)C2`, for which the activity change was -10.1% (inactive).

Turning to `Cc1cccc(-n2cnc(C(=O)NNC(=S)Nc3ccccc3)c2)n1`, the activity change was -90.4% (active).

Consider `O=C(NCCCn1ccnc1)C(=O)NCC1OCCN1S(=O)(=O)c1cc(F)ccc1F` (stereo not given), for which the activity change is -72.2% (active).

For the compound `O=C1NC[C@H](CCCCN2C[C@H](Cc3ccccc3)N(Cc3ccccc3)C(=O)C2=O)N(CCc2ccc(O)cc2)C1=O`, the activity change is -1.72% (inactive).
